Of roughly 7,900 targets only a part is listed; those with a hit were picked by preference. About 0.6% of all pairs of compound and target were hits. A number with no mark means an inactive call.
Legend:
Test in all cases: log2 fold change, soluble protein after heating vs DMSO (PISA); higher = thermal stabilisation; K562 cells, 10 uM, 30 min; active = over 0.2 and 3.5 SD of the protein, either way, in both replicates (recomputed)
bafetinib = compound: Cc1ccc(NC(=O)c2ccc(CN3CC[C@H](N(C)C)C3)c(C(F)(F)F)c2)cc1Nc1nccc(-c2cncnc2)n1 [bafetinib]
Summary of the method: (§1)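 Values are thermal stability changes relative to control samples and are taken from duplicates. They are stated as log2 fold changes. Before quantification by TMTpro 16plex LC-MS/MS with equalised channel sums, K562 cells at 2×10^6 cells/mL were treated with 10 μM compound for 30 min, heated in aliquots for 3 min across 48°C-58°C, pooled, extracted in PBS with 0.5% NP-40 at 4°C, and centrifuged at 21,000xg for 90 min to give the soluble supernatant.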

nilotinib = compound: Cc1cn(-c2cc(NC(=O)c3ccc(C)c(Nc4nccc(-c5cccnc5)n4)c3)cc(C(F)(F)F)c2)cn1 [nilotinib]
Summary of the method: as §1

[1] = compound: Cc1nc(Nc2n[nH]c3c2CN(C(=O)N[C@H](CN(C)C)c2ccccc2)C3(C)C)c2sccc2n1
Summary of the method: as §1

dasatinib = compound: Cc1nc(Nc2ncc(C(=O)Nc3c(C)cccc3Cl)s2)cc(N2CCN(CCO)CC2)n1 [dasatinib]
Summary of the method: as §1

[2] = compound: Cc1ncc(-c2ccnc(Nc3ccc(S(C)(=O)=O)cc3)n2)n1C(C)C
Summary of the method: as §1

[3] = compound: Cn1cc(-c2ccc3c(c2)CCN3C(=O)Cc2cccc(C(F)(F)F)c2)c2c(N)ncnc21
Summary of the method: as §1

[4] = compound: Cn1cc(-c2ccc3nnc(C(F)(F)c4ccc5ncccc5c4)n3n2)cn1
Summary of the method: as §1

tipifarnib = compound: Cn1cncc1[C@@](N)(c1ccc(Cl)cc1)c1ccc2c(c1)c(-c1cccc(Cl)c1)cc(=O)n2C [tipifarnib]
Summary of the method: as §1

mubritinib = compound: FC(F)(F)c1ccc(/C=C/c2nc(COc3ccc(CCCCn4ccnn4)cc3)co2)cc1 [mubritinib]
Summary of the method: as §1

[5] = compound: NC(=O)c1cnc(N[C@@H]2CCCC[C@@H]2N)nc1Nc1cccc(-n2nccn2)c1
Summary of the method: as §1

[6] = compound: NC1(c2ccc(-c3nc4ccn5c(=O)[nH]nc5c4cc3-c3ccccc3)cc2)CCC1
Summary of the method: as §1

[7] = compound: NCC(=O)Nc1ccc(-n2nc(C(F)(F)F)cc2-c2ccc3c(ccc4ccccc43)c2)cc1
Summary of the method: as §1

citarinostat = compound: O=C(CCCCCCNC(=O)c1cnc(N(c2ccccc2)c2ccccc2Cl)nc1)NO [citarinostat]
Summary of the method: as §1

silmitasertib = compound: O=C(O)c1ccc2c(c1)nc(Nc1cccc(Cl)c1)c1ccncc12 [silmitasertib]
Summary of the method: as §1

[8] = compound: O=C1NC(=O)C(c2cnc3ccccn23)=C1c1cn2c3c(cc(F)cc13)CN(C(=O)N1CCCCC1)CC2
Summary of the method: as §1

[9] = compound: c1cc(OCCN2CCCCC2)cc(-c2n[nH]c3ccc(-c4nnc[nH]4)cc23)c1
Summary of the method: as §1

[10] = compound: NC(=O)Nc1cc(-c2cccc(F)c2)sc1C(=O)N[C@H]1CCCNC1
Summary of the method: as §1

entinostat = compound: Nc1ccccc1NC(=O)c1ccc(CNC(=O)OCc2cccnc2)cc1 [entinostat]
Summary of the method: as §1

[11] = compound: Cc1cccc(CC(=O)N2CCc3c2ccc(-c2cn(C)c4ncnc(N)c24)c3F)n1
Summary of the method: as §1

vorinostat = compound: O=C(CCCCCCC(=O)Nc1ccccc1)NO [vorinostat]
Summary of the method: as §1

Chain of UniProt P36956 (P36956 whole entry, looked up): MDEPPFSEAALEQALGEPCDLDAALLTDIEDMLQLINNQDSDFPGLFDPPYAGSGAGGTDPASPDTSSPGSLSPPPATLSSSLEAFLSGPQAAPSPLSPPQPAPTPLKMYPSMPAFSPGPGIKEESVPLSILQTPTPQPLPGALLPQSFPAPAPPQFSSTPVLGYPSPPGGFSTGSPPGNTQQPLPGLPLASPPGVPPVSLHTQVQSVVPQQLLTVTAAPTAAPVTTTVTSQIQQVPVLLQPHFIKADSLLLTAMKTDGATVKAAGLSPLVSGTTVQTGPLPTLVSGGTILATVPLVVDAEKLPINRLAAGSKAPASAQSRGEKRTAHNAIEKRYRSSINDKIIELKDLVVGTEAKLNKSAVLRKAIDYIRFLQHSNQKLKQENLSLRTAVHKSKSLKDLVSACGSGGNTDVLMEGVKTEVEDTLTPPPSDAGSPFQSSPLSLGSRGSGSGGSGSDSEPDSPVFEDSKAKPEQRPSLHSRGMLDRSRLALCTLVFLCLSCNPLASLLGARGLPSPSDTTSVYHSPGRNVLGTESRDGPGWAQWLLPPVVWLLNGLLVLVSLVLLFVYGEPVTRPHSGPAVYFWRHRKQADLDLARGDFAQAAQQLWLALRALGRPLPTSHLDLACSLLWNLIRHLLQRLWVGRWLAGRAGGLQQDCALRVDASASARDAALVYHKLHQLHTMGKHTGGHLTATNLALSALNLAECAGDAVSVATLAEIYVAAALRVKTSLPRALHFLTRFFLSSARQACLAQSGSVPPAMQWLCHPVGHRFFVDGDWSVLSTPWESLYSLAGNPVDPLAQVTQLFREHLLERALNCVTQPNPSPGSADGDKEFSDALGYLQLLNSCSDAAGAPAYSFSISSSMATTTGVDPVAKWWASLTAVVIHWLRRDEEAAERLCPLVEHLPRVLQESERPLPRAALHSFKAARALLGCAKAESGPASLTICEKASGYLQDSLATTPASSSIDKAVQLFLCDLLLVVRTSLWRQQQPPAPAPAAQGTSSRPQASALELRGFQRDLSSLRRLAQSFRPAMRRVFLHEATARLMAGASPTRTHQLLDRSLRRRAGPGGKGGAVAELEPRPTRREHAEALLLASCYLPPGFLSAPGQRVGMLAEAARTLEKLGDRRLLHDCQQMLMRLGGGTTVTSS
Chain of UniProt Q9NXE4 (Q9NXE4 whole entry, looked up): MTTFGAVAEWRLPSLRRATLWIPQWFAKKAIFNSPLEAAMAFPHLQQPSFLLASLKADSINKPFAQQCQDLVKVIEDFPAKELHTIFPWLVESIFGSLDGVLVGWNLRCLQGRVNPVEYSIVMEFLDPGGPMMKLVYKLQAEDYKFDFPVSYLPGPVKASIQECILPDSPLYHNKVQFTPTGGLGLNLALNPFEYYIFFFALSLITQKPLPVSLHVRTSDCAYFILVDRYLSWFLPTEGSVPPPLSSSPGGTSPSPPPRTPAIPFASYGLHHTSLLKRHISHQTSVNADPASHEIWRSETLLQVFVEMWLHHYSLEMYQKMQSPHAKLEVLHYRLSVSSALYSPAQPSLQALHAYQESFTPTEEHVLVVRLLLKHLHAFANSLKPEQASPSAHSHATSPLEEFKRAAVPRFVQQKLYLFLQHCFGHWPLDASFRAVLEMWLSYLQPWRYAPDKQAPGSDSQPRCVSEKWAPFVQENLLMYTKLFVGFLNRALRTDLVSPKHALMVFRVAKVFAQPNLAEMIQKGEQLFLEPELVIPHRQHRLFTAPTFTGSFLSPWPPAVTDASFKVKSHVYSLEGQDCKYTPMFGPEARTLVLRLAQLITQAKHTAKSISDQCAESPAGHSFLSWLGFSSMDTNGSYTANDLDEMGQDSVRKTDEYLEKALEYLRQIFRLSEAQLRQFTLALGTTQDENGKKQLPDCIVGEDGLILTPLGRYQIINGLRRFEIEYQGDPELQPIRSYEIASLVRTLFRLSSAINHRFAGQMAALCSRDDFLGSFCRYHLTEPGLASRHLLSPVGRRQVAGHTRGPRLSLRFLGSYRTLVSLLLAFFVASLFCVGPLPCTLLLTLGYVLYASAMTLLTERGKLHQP
Chain of UniProt Q96QD8 (Q96QD8 whole entry, looked up): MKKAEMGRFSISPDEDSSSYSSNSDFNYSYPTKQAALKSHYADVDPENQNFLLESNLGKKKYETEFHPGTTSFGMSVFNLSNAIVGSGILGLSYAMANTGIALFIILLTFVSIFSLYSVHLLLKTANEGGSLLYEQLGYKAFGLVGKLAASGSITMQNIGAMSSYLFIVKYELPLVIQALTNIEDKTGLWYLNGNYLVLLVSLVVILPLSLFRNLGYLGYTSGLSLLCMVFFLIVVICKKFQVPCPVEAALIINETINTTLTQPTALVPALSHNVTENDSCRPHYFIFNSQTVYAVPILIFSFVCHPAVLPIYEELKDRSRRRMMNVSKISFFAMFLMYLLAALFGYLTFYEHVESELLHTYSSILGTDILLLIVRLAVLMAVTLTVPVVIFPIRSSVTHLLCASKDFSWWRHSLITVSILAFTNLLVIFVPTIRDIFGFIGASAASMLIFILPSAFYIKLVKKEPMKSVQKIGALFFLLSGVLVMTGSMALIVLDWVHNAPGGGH
Chain of UniProt Q8N357 (Q8N357 whole entry, looked up): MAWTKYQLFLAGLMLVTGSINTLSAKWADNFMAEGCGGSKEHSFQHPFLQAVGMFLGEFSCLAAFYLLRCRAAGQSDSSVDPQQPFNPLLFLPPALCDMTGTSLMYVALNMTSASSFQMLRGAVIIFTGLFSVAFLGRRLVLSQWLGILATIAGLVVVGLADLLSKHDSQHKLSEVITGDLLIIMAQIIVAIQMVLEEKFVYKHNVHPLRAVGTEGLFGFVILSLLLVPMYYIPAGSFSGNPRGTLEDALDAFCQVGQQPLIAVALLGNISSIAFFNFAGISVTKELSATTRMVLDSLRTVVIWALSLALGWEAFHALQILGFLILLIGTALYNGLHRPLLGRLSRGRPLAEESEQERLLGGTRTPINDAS
Chain of UniProt P20226 (P20226 whole entry, looked up): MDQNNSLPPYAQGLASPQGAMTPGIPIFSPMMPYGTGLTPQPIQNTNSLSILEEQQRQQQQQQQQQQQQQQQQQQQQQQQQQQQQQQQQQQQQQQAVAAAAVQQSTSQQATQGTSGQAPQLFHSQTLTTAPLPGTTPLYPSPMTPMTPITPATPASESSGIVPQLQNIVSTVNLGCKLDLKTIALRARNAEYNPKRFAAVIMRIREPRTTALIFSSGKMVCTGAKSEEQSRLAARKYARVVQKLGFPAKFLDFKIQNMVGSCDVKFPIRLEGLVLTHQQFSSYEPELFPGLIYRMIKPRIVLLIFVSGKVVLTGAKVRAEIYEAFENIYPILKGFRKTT
Chain of UniProt O60749 (O60749 whole entry, looked up): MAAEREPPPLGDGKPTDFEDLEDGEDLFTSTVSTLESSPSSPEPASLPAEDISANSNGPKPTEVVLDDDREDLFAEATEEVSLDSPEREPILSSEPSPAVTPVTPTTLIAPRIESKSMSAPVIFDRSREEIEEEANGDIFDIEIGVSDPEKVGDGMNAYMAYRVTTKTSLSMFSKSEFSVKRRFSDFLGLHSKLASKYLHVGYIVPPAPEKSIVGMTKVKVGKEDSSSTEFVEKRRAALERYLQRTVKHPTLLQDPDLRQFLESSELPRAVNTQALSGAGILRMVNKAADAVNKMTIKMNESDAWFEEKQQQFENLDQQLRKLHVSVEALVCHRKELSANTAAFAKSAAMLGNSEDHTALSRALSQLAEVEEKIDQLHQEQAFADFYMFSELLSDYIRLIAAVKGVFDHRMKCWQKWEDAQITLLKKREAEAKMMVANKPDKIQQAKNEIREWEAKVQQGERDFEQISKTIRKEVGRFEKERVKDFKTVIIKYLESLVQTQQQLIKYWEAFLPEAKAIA
Chain of UniProt Q6J4K2 (Q6J4K2 whole entry, looked up): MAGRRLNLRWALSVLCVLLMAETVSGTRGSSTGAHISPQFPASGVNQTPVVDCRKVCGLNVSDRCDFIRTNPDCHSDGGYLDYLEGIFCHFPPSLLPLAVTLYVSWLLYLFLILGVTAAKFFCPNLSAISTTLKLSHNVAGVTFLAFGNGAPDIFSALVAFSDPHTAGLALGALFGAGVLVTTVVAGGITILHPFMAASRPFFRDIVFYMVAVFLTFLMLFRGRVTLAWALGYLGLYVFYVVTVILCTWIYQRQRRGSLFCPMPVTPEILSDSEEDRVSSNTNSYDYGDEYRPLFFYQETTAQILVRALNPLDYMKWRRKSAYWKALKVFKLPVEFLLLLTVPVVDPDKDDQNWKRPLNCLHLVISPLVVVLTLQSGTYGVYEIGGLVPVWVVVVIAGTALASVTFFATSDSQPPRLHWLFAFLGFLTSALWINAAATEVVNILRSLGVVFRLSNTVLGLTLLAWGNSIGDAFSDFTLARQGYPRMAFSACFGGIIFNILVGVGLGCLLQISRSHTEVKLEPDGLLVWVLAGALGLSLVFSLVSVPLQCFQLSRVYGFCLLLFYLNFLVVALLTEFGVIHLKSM
Chain of UniProt Q9Y6J9 (Q9Y6J9 whole entry, looked up): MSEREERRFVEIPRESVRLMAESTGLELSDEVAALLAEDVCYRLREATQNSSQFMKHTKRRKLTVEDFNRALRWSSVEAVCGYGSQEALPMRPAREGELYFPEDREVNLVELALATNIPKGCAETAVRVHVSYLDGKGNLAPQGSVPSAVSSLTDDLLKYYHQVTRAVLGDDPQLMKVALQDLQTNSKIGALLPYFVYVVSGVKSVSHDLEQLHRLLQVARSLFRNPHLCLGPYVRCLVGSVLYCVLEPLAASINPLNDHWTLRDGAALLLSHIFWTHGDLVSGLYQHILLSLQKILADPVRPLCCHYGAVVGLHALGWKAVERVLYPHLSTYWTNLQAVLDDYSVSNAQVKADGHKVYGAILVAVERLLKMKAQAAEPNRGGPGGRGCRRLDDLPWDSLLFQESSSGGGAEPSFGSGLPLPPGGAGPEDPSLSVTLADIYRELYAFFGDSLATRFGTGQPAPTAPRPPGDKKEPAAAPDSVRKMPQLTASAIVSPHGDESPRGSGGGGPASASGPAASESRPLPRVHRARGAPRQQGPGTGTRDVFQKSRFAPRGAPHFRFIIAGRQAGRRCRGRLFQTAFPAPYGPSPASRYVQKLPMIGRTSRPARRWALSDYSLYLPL

Target | log2 fold change (bafetinib) | log2 fold change (nilotinib) | log2 fold change [1] | log2 fold change (dasatinib) | log2 fold change [2] | log2 fold change [3] | log2 fold change [4] | log2 fold change (tipifarnib) | log2 fold change (mubritinib) | log2 fold change [5] | log2 fold change [6] | log2 fold change [7] | log2 fold change (citarinostat) | log2 fold change (silmitasertib) | log2 fold change [8] | log2 fold change [9] | log2 fold change [10] | log2 fold change (entinostat) | log2 fold change [11] | log2 fold change (vorinostat)
TBP (UniProt P20226) | -0.039 | 0.008 | 0.093 | 0.104 | 0.079 | -0.112 | 0.036 | 0.013 | 0.004 | 0.095 | 0.015 | 0.033 | 0.013 | 0.183 | -0.025 | -0.041 |  |  |  | 
TDP1 (UniProt Q9NUW8) |  |  |  |  |  | -0.1 |  |  |  |  |  |  |  |  |  |  |  |  |  | 
SLC35F6 (UniProt Q8N357) | -0.208 | -0.037 | -0.13 | 0.078 | 0.143 | 0.049 | 0.052 | 0.01 | 0.072 | 0.045 | -0.161 | 0.005 | -0.026 | 0.023 | 0.074 | 0.025 | -0.068 | -0.185 |  | 
SNRK (UniProt Q9NRH2) |  |  |  | -0.061 |  |  |  | -0.079 |  |  |  |  | 0.26 |  |  | 0.325 | -0.19 | -0.046 |  | 
SREBF1 isoform 4 (UniProt P36956) | -0.357 |  |  | -0.043 |  |  |  |  | -0.004 |  | -0.565 (active) |  | 0.095 | 0.01 | 0.057 | 0.007 |  |  |  | 
SLC38A2 (UniProt Q96QD8) | -0.112 | -0.037 | 0.039 | 0.047 | 0.029 | -0.055 | 0.029 | -0.073 | 0.017 | -0.046 | -0.037 | -0.12 | 0.025 | 0.054 | 0.014 | -0.088 | -0.023 | 0.018 |  | 
TCOF1 isoform 6 (UniProt Q13428) | 0.137 | -0.102 | 0.14 |  | -0.033 | 0.07 | -0.061 |  | -0.091 |  | -0.07 | 0.077 | 0.18 | 0.028 |  | -0.042 | 0.281 | 0.23 |  | 
SMDT1 (UniProt Q9H4I9) | -0.138 |  |  | 0.005 |  | 0.137 |  |  | 0.068 | 0.032 | -0.061 | -0.039 | 0.002 | 0.041 | -0.011 | -0.001 | -0.062 | 0.01 | 0.006 | -0.038
TAF6L (UniProt Q9Y6J9) |  | 0.032 | -0.048 | -0.224 | 0.046 | -0.106 | -0.018 | 0.055 | 0.104 | -0.067 | -0.061 |  |  | 0.303 |  |  | -0.038 | 0.033 | -0.078 | 0.248
SUN1 isoform 9 (UniProt O94901) |  | -0.014 | -0.115 | 0.007 | -0.018 | -0.141 | -0.055 | 0.039 | -0.021 | -0.073 | -0.028 | 0.102 | -0.115 | -0.009 | -0.226 | 0.075 | -0.035 | 0.18 | -0.036 | 0.06
SNX2 isoform 2 (UniProt O60749) | -0.163 |  |  | -0.097 |  | 0.16 |  | -0.155 |  | -0.004 |  | -0.264 | 0.065 |  | -0.183 | -0.1 | 0.043 | 0.088 |  | 
SLC8B1 (UniProt Q6J4K2) | -0.149 |  |  | -0.012 |  | -0.019 | 0.103 | 0.058 |  | -0.078 |  | 0.034 |  |  |  |  |  |  | 0.006 | -0.031
TMBIM6 isoform 2 (UniProt P55061) | -0.135 | -0.158 | 0.028 | -0.081 | -0.037 | 0.063 | -0.073 | -0.269 | 0.036 | -0.119 | 0.189 | -0.015 | 0.05 | -0.206 | -0.089 | -0.067 | 0.027 | 0.044 |  | 
SOX5 (UniProt P35711) | -0.06 | -0.437 (active) | -0.011 |  | 0.211 | 0.042 | -0.039 | 0.027 | 0.064 | -0.064 | -0.015 | 0.03 |  | 0.018 |  |  | 0.035 | -0.129 |  | 
SMPD4 isoform 2 (UniProt Q9NXE4) | -0.026 |  |  | -0.285 |  | 0.09 |  | -0.111 | 0.108 | -0.1 | 0.014 | -0.03 |  | -0.058 |  |  |  |  | 0.151 | 0.216
SPAG9 isoform 4 (UniProt O60271) | -0.301 | 0.073 | -0.118 |  | 0.022 | -0.072 | 0.11 |  | 0.074 | -0.164 | -0.09 | -0.199 | -0.048 | 0.014 |  | -0.017 | -0.101 | 0.034 |  | 
THAP9 (UniProt Q9H5L6) | 0.191 | 0.03 | -0.009 | -0.082 | -0.04 | 0.119 | 0.072 |  | 0.17 | 0.021 | 0.024 |  |  | 0.049 |  |  |  |  |  | 
